Screens (PubChem)
Sampled rows, rich in hits. Any-hit rate of the full collection: about 2.8%.
CtBP-E1A blk = CtBP/E1A binding inhibition | 0.49% of 340,000 active | AID 651724 | AlphaScreen GST-E1A/His-CtBP binding, 1536-well; hits give low values | activity change, % (no concentration beside the values); in the data active = activity change below about -65%; inconclusive = mostly about -30% to -63%
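Homogeneous bead-based format: GST-tagged E1A captured on glutathione donor beads, His-tagged CtBP on nickel acceptor beads; compounds precede bead addition by 2 h at 37 °C.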
HepG2 tox = counter-screen for TGF-b inhibitors: cytotoxicity in HepG2 cells | Potency, µM (top dose mostly 46.1 µM), actives largely listed as cytotoxic | AID 588856 | 0.76% of 410,000 active | HepG2 CAGA-GFP viability, ATP luminescence, 18 h
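CellTiter-Glo luminescence gave cytotoxicity after 18 hours at 37 degrees C. The cells were HepG2 CAGA-GFP in 1% FBS DMEM, stimulated with 500 pg/mL TGF-beta after compound addition. %Activity was normalised to no-cell wells (complete cell-killing) and DMSO (no toxicity), and curves were fitted and classified.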
S2 tox = reduces viability in counter-screen for ATXN expression inhibitors | S2 cells (HEK-293 line with an ATXN2-luciferase reporter) viability, CellTiter-Fluor protease fluorescence, 24 h | 0.49% of 400,000 active | Potency, µM (highest dose often 56.7 µM), hits mostly cytotoxic; note: nearly all actives have a fitted effect of over 40% in size
ATXN2 expr inh = ATXN2 expression inhibition; HEK-293 ATXN2-luciferase reporter, luminescence, 24 h; Potency, µM (highest dose often 57 µM), hits mostly inhibitors; 0.72% of 360,000 active; AID 1745845; note: nearly all actives have a fitted effect of over 55% in size
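ATXN2-luciferase reporter cells (luciferase flanked by upstream and downstream ATXN2 gene portions) were treated 24 h at 37 °C with compounds at up to 57 uM. SteadyGlo luminescence gave expression; GF-AFC fluorescence gave viability.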
TGFb SMAD3 inh = TGF-b pathway inhibition | HepG2 CAGA-GFP TGF-b/SMAD3 reporter, GFP fluorescence, 18 h; TGF-beta stimulated, 500 pg/mL final | 1.2% of 410,000 active | Potency, µM (titrated, usually from 46.1 µM), actives largely listed as inhibitors; note: nearly all actives have a fitted effect of over 65% in size
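Read-out: total well GFP (ex488/em500-530) summed from mean per-cell fluorescence. Cells: HEPG2 CAGA-GFP, 1% FBS DMEM, 18 h at 37 degrees C with 500 pg/mL final TGF-beta. Unstimulated wells served as the full-inhibition control; stimulated DMSO wells = 0%.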
Six1-Eya2 blk = inhibitors of human Six1/Eya2 interaction; Q15475+O00167; AlphaScreen GST-Six1/His-Eya2 binding, biochemical; hits give low values; activity change, % (test concentration not listed); 0.56% of 360,000 active; in the data active = activity change below about -65%; inconclusive = mostly about -30% to -63%
Target sequence (O00167 whole entry, looked up): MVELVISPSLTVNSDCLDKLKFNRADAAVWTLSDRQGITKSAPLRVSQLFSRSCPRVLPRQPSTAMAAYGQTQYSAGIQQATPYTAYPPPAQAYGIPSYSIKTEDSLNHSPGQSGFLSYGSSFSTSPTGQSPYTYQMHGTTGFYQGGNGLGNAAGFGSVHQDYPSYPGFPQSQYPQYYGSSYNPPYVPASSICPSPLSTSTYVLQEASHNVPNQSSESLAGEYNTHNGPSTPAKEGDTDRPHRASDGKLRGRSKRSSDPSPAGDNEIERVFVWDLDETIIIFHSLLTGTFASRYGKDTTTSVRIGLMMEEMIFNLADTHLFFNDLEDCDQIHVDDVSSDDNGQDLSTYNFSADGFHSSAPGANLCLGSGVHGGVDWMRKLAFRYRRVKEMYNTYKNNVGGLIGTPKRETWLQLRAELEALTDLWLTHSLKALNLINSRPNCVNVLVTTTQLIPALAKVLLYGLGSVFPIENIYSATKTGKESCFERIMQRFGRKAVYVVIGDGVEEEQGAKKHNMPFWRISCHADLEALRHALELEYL
Target sequence (Q15475 whole entry, looked up): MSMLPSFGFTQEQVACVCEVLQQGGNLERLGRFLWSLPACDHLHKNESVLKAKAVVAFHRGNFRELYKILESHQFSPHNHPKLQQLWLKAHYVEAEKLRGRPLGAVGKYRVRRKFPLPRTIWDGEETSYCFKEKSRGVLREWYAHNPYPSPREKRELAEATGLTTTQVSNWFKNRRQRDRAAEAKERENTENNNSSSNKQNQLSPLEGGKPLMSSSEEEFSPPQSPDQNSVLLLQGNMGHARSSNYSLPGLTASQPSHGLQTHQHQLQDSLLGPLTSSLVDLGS
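GST-Six1 + His-Eya2 (5X stock: 250/500 nM); Tris pH 8.0, 300 mM NaCl, 0.05% BSA, 0.02% Tween 20; GSH donor/Ni acceptor beads; 1 h 37 °C dark; AlphaScreen readout.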
Large screens that a line does not name were inactive; ! = repeats disagree. Unless noted, calls come from the whole dose curve; as a rule, active = well fitted curve in the direction sought with a large enough effect; inconclusive = small, poorly fitted or top-dose-only effect, or another doubt; inactive = no such curve, though single readings can be large; an effect the other way counts as inactive or inconclusive.

CCC[C@@H](CN[C@@H](CNC)[C@H](C)CC)NCC1CCC(C(C)(C)C)CC1 (some centres not stated)	ATXN2 expr inh inconclusive, TGFb SMAD3 inh inconclusive (no result: S2 tox)
CC(=O)NC(c1cc(Cl)c2cccnc2c1O)C1CC1 (configuration not stated)	S2 tox 3.2µM, ATXN2 expr inh 8.9µM, TGFb SMAD3 inh 1.6µM (no result: CtBP-E1A blk, Six1-Eya2 blk)
CCCOc1ccc(/C=N/Nc2cc(N3CCOCC3)ncn2)c(O)c1	none (no result: CtBP-E1A blk, ATXN2 expr inh)
CCCCCCCCCCS(=O)(=O)N/N=C/c1ccc(O)cc1	TGFb SMAD3 inh 13µM
COc1ccc(Cn2c(CCC(=O)NCc3ccc(Cl)cc3)nc3cccnc32)cc1	none (no result: CtBP-E1A blk, S2 tox, ATXN2 expr inh, Six1-Eya2 blk)
COc1cc(CNC2CCCC2)cc(Cl)c1OCc1ccccc1F	HepG2 tox 11.2µM, ATXN2 expr inh 20µM, TGFb SMAD3 inh inconclusive (no result: S2 tox)
COc1ccc(N/N=C(/N=Nc2nc(C)cc(=O)[nH]2)c2ccccc2)cc1	S2 tox 28µM, ATXN2 expr inh inconclusive, TGFb SMAD3 inh inconclusive, Six1-Eya2 blk inconclusive
O=C(N/N=C/c1c(O)ccc2ccccc12)c1cccc(C(F)(F)F)c1	ATXN2 expr inh 2.99µM, TGFb SMAD3 inh inconclusive (no result: S2 tox)
COc1ccc2c(C(=O)CCl)c[nH]c2c1	HepG2 tox 6.3µM, TGFb SMAD3 inh 14µM
CCOC(=O)c1ccc(N2C(=O)c3n[nH]c(C)c3C2c2cccnc2)cc1 (configuration not stated)	none
CCN1C(=O)c2ccccc2C1Nc1ccc(OCCN2CCCCC2)cc1 (configuration not stated)	none (no result: CtBP-E1A blk, HepG2 tox, TGFb SMAD3 inh, Six1-Eya2 blk)
O=S(=O)(CC(CN1CCCC1)N1CCCC1)c1ccc2ccccc2c1 (configuration not stated)	S2 tox 11.2µM
COc1cc(OC)c2c(-c3ccccc3)cc(=O)oc2c1C(CCN1CCCC(C)C1)c1ccc(N(C)C)cc1 (configuration not stated)	S2 tox 20µM, ATXN2 expr inh inconclusive, TGFb SMAD3 inh inconclusive, Six1-Eya2 blk -67.0 (no result: CtBP-E1A blk)
CCc1cccc(C)c1NC(=O)Nc1csc2c1CCCC2	none (no result: CtBP-E1A blk, S2 tox, ATXN2 expr inh, Six1-Eya2 blk)
CCOC(=O)C1=C(CS(=O)(=O)c2ccc(C)cc2)NC(=O)NC1c1ccc(C(C)C)cc1 (configuration not stated)	S2 tox inconclusive, ATXN2 expr inh inconclusive, TGFb SMAD3 inh inconclusive (no result: CtBP-E1A blk, Six1-Eya2 blk)
COc1ccc(-c2c(C3C4C=CCC(C)C4C(=O)N3Cc3ccccc3)ccc3ccccc23)cc1 (configuration not stated)	none (no result: CtBP-E1A blk, S2 tox, ATXN2 expr inh, Six1-Eya2 blk)
CC1=C(C(=O)Nc2ccccc2C)C(c2cccnc2)n2nc(SCc3ccccc3)nc2N1 (configuration not stated)	none (no result: CtBP-E1A blk, Six1-Eya2 blk)
Cc1ccc2nc(N(CCCN(C)C)C(=O)c3cc(-c4cccs4)nc4ccccc34)sc2c1	CtBP-E1A blk inconclusive, HepG2 tox 11.2µM, S2 tox 31.6µM, ATXN2 expr inh inconclusive, TGFb SMAD3 inh 15.8µM
O=C(COC(=O)c1ccccc1)Nc1ncc([N+](=O)[O-])s1	Six1-Eya2 blk inconclusive
Cc1cc(N/N=C/c2ccc(O)cc2)nc(NS(=O)(=O)c2ccccc2)n1	CtBP-E1A blk inconclusive, S2 tox inconclusive, Six1-Eya2 blk -73
CC(C)Oc1cc(F)ccc1-c1cc(C(=O)Nc2cccc(C(F)(F)F)c2)[nH]n1	S2 tox 28.2µM, ATXN2 expr inh inconclusive, TGFb SMAD3 inh inconclusive
O=C(COc1ccccc1Cl)Nc1ccc(N2CCN(C(=O)c3ccccc3)CC2)cc1	S2 tox inconclusive, ATXN2 expr inh 18µM, TGFb SMAD3 inh inconclusive
CC(C)(CNC(=S)NCCc1ccccc1)CNC(=S)NCCc1ccccc1	CtBP-E1A blk inconclusive, S2 tox inconclusive, ATXN2 expr inh inconclusive, TGFb SMAD3 inh 16µM
Cc1ccccc1C(=O)NC(=S)N(C)C1CCCCC1	none
Nc1ccc(N=Nc2ccccc2)c2ccccc12	none
COc1cc(C(CC(=O)Nc2cccc(C(C)=O)c2)N2Cc3ccccc3C2=O)cc(OC)c1OC (configuration not stated)	none (no result: CtBP-E1A blk, Six1-Eya2 blk)
O=C(CC1(O)C(=O)N(CCc2ccccc2)c2ccc(Br)cc21)c1ccccc1 (configuration not stated)	TGFb SMAD3 inh inconclusive (no result: CtBP-E1A blk, Six1-Eya2 blk)
CN1CCCCc2c1nc1ccccc1c2N (tested in a mixture with another compound)	none
COc1ccc(/C=C/C(=O)CC(O)(c2ccccc2)C(F)(F)F)cc1 (configuration not stated)	HepG2 tox 10µM, TGFb SMAD3 inh inconclusive
O=C(/C=C/c1ccccc1)CC(O)(c1ccccc1)C(F)(F)C(F)F (configuration not stated)	S2 tox inconclusive, ATXN2 expr inh inconclusive, TGFb SMAD3 inh 12.6µM
CCOC(=O)c1c(NC(=O)CN2CCN(S(=O)(=O)c3cc(Cl)ccc3Cl)CC2)sc(C(=O)N(C)C)c1C	S2 tox inconclusive, TGFb SMAD3 inh 10µM
CCN(CCO)CCCOc1ccc2c(Nc3cc(CC(=O)Nc4cccc(F)c4)[nH]n3)ncnc2c1	none (no result: CtBP-E1A blk, HepG2 tox, S2 tox, TGFb SMAD3 inh, Six1-Eya2 blk)
CCc1ccc(NC(=O)Cn2nnc(C(=O)NCc3ccc(C)cc3)c2N)cc1	none (no result: CtBP-E1A blk, S2 tox, ATXN2 expr inh, Six1-Eya2 blk)
CCC[C@H](CN[C@@H](CNC)[C@H](C)CC)NCCc1cc(C(F)(F)F)cc(C(F)(F)F)c1	HepG2 tox 22.4µM, ATXN2 expr inh inconclusive, TGFb SMAD3 inh 15.8µM (no result: S2 tox)
FC(F)(F)c1cccc(CN2CCC(c3cc(-c4cccs4)n[nH]3)CC2)c1	HepG2 tox 20µM, S2 tox inconclusive, ATXN2 expr inh inconclusive, TGFb SMAD3 inh inconclusive
NCC1CCN(c2nc3ccccc3c3c2CCCC3)CC1	HepG2 tox 13µM, S2 tox 28µM, ATXN2 expr inh inconclusive, TGFb SMAD3 inh inconclusive
CCOC(=O)C1=C[C@@H](c2ccccc2)N(S(=O)(=O)c2ccc(C)cc2)[C@H]1c1cccc(Cl)c1	none
CCN(CC)S(=O)(=O)c1ccc(NC(=O)c2ccc3c(=O)n4c(nc3c2)CCCCC4)cc1	ATXN2 expr inh 22µM, TGFb SMAD3 inh inconclusive (no result: CtBP-E1A blk, S2 tox, Six1-Eya2 blk)
O=C(NCc1ccc(Cl)cc1)c1cc2ccc3cccnc3c2[nH]1	none (no result: CtBP-E1A blk, S2 tox, ATXN2 expr inh, Six1-Eya2 blk)
